Tests used:
Assay type in all cases: functional
Plasmodium falciparum [1] = assay: GSK_TCMDC: Inhibition of Plasmodium falciparum 3D7 in whole red blood cells, using parasite LDH activity as an index of growth. Test compounds present at 2uM
Plasmodium falciparum [2] = assay: GSK_TCMDC: Inhibition of Plasmodium falciparum Dd2 in whole red blood cells, using parasite LDH activity as an index of growth. Test compounds present at 2uM
HepG2 = assay: GSK_TCMDC: Percent inhibition of human HepG2 cell line. Test compounds present at 10uM.

Row | SMILES | Inhibition (Plasmodium falciparum [1]) | Inhibition (Plasmodium falciparum [2]) | Inhibition (HepG2)
1 | Cc1ccc(C2CC(c3cccs3)=NN2C(=O)c2ccc(Br)o2)cc1 (stereo unspecified) | 99% | 69% | 11%
2 | COc1cc(OC)cc(C(=O)Nc2ccc(Nc3nc(C)cc(N(C)C)n3)cc2)c1 | 100% | 90% | 11%
3 | O=C(Nc1ccc(F)cc1)NC1CCN(c2ccnc3cc(Cl)ccc23)C1.O=C(O)C(F)(F)F (stereo unspecified) | 100% | 67% | 17%
4 | Cc1onc(-c2ccccc2)c1-c1nc(NCc2ccccc2Cl)no1 | 99% | 92% | 2%
5 | CC[C@H](C)CNC(=O)c1cncc(-c2ccc(CNC3CCCC3)cc2)c1.O=C(O)C(F)(F)F | 97% | 5% | 0%
6 | Fc1ccc2[nH]c(-c3cccc(-c4ccc(CN5CCC(CCN6CCCCC6)CC5)cc4)c3)nc2c1.O=C(O)C(F)(F)F | 100% | 100% | 91%
7 | COc1ccc(NC(=O)Nc2ccc(-c3ccccc3)cc2)cc1Cn1nc(Cl)c(N2CCCNCC2)cc1=O.O=C(O)C(F)(F)F | 100% | 84% | 18%
8 | Clc1cc2c(Nc3ccc(Oc4ccccc4)cc3)ccnc2cc1-c1ccc(CNCCN2CCOCC2)o1 | 100% | 89% | 0%
9 | CC(C)CCN1CCC(Oc2ccc(NC(=O)c3ccco3)cc2Cl)CC1.O=C(O)C(F)(F)F | 95% | 93% | 1%
10 | COc1ccccc1N1CCN(Cc2c(O)ccc3cc(Br)ccc23)CC1 | 89% | 75% | 8%
11 | C=CC[C@H](C[C@H](O)[C@H](Cc1ccccc1)NC(=O)c1ccc(-n2cccn2)cc1)C(=O)NC1CCCCC1 | 96% | 0% | 1%
12 | C[C@H](Cc1ccc(OCCCCCOc2ccc(C[C@@H](C)NC[C@H](O)c3cccc(Cl)c3)cc2)cc1)NC[C@H](O)c1cccc(Cl)c1.Cl | 99% | 100% | 99%
13 | Cc1cc(N[C@@H](Cc2ccccc2)C(=O)NC2CCCC2)nc(NCCc2ccc(F)cc2)n1.O=C(O)C(F)(F)F | 100% | 61% | 21%
14 | COc1ccc2c(=NN=Cc3c(OC)ccc4ccccc34)cc(C)[nH]c2c1 | 100% | 85% | 7%
15 | Cl.c1ccc(-c2ccc3c(Nc4ccc5[nH]ccc5c4)ccnc3c2)nc1 | 91% | 78% | 11%
16 | Br.CC1(C)NC(N)=NC(=N)N1OCCSc1ccc(Cl)c(Cl)c1 | 96% | 95% | 65%
17 | COc1ccc(NC(=O)Nc2ccc(Nc3nc(C)cc(N(C)C)n3)cc2)cc1 | 100% | 99% | 11%
18 | CCCN1CCN(c2cc(S(=O)(=O)Nc3ccc(C(=O)NCc4cccc(C(F)(F)F)c4)cc3)ccc2OC)CC1.O=C(O)C(F)(F)F | 92% | 8% | 27%
19 | COc1ccc2ncc(F)c(CCN3CC(O)C(CNCc4ccc5c(n4)NC(=O)CS5)C3)c2c1.Cl (stereo unspecified) | 92% | 34% | 0%
20 | Cc1cccc2nc(-c3ccc(-c4ccc(CN5CCCC(O)C5)cc4)cc3)[nH]c12.O=C(O)C(F)(F)F (stereo unspecified) | 100% | 54% | 41%
21 | CCOc1cc(CC)ccc1C1CCN(CCCCNC(=O)c2ccc(NC(=O)c3ccc(C#N)cc3)cc2)CC1 | 91% | 50% | 55%
22 | Cc1cc(OCCCNC(=N)c2ccc3ccccc3c2)c(C(C)C)cc1Cl.Cc1ccc(S(=O)(=O)O)cc1 | 95% | 10% | 89%
23 | Cc1cc2c(cc1C(F)(F)F)N(C(=O)Nc1ccc(C(=O)NC3CCN(Cc4ccccc4)C3)cc1)CC2 (stereo unspecified) | 100% | 48% | 19%
24 | O=C(Nc1ccc(Cl)cc1)c1cccc(CN2CCCN(Cc3cccc(O)c3)CC2)c1.O=C(O)C(F)(F)F | 98% | 43% | 14%
25 | COc1ccc2nccc([C@@H](O)CN3CCC(NCCOc4c(C)cccc4F)CC3)c2c1.O=C(O)C(=O)O | 100% | 95% | 4%
26 | COc1ccc2nccc(C(=O)NC3CCC(CCN4CCc5cc(C#N)ccc5C4)CC3)c2c1.Cl (stereo unspecified) | 97% | 1% | 12%
27 | O=C(O[C@@H]1CN[C@H](C#Cc2cc3c(Nc4ccc5c(cnn5Cc5ccccc5)c4)ncnc3s2)C1)N1CCCC1 | 99% | 87% | 8%
